The source of these data is PubChem BioAssay (NCI).

Molecules are shown by their SMILES. About 79,000 compounds went through this panel and 15% of them were active in at least one assay; those are over-represented in the sample as a whole. Active and inactive are the calls of the source. No stated cut-off is given here; in the data, active means growth inhibition above about 70%; inactive means the rest. Where a SMILES comes first, the peptide text is derived from it. [ ]: non-standard residue; d: D form. The star is where a group is joined. mTyr = N[CH](Cc1cccc(O)c1)C(=O)O; Cbz = O=C(OCc1ccccc1)*; OBn = c1ccc(CO*)cc1

The test is described as follows: NCI Yeast Anticancer Drug Screen. Data for the sgs1 mgt1 strain (AID 161).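 Further: 0% = growth of cultures given vehicle only.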 The conditions noted are these: S. cerevisiae sgs1 mgt1 strain, at 50.0 µM (retest, dose inferred, filed as 5.0), active compounds read high. In a few lines:
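Genetically altered yeast, compound exposure, growth inhibition relative to vehicle.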
`O=c1[nH]c2c([N+](=O)[O-])cc(Cl)cc2nc1/C=C(\O)c1ccc(Cl)cc1`: the growth inhibition was 78% (active).

Consider `CCOC(=O)C1=C(N)N(S(=O)(=O)c2ccc(C)cc2)CCC(C(=O)OC)=C1`, for which the growth inhibition was -1% (inactive). Turning to `CC(C)=CC(=O)OC(CCCc1ccccc1)c1ccc2c(c1)OCO2` (centres undefined), the growth inhibition was 9% (inactive). Regarding `OCCN(CCO)c1cc(/C=C/c2ccnc3ccccc23)nc2ccccc12`, the growth inhibition is 47% (inactive). Turning to `CCCCCCCCCCCC(=O)OCC1CO1` (centres undefined), the growth inhibition is 1% (inactive).

As for `CCCCCCCCCCCCCCCCCC1=NCCN1`, the growth inhibition is 98% (active).

As for `CC(=O)OCC1OC(OC2C=C(O[Si](C)(C)C)C[C@H]3C(=O)C=CC(=O)[C@@H]23)C(OC(C)=O)C(OC(C)=O)C1OC(C)=O` (some centres undefined), the growth inhibition was 98% (active). Then `C[C@]12CC[C@H]3[C@@H](CCC4=CC(=O)CC[C@@]43C)[C@@H]1CC[C@@H]2C(=O)C=O`, with 61% (inactive); and `CCCCCC(O)C(C)CO` (centres undefined), with -4% (inactive); and `CC(=O)Oc1ccc(-c2ccccc2)cc1Br`, with 97% (active). On to `COC(=O)C(Cc1cccc(O)c1)NC(=O)C(CC(=O)OCc1ccccc1)NC(=O)OCc1ccccc1` (centres undefined) (Cbz-Asp(OBn)-[mTyr]-OMe; configuration not given here), for which the growth inhibition was 87% (active). Take `CCC(CO)Nc1nc2cc(Br)ccc2c2ccc(Br)cc12` (centres undefined): the growth inhibition is 93% (active).

On to `Cc1cc(Br)ccc1NC(=O)/C=C/C(=O)O`, for which the growth inhibition was -4% (inactive). Then `CCO/C=C1N=C(/C=C/c2ccccc2Cl)OC/1=O`, with 52% (inactive); and `O=S(=O)(Nc1ccccc1C(F)(F)F)c1ccc(F)cc1`, with 43% (inactive). For the compound `N#CSCC(=O)c1ccc2ccccc2c1`, the growth inhibition is 99% (active). Then `O=[N+]([O-])/C(Cl)=C(\Nc1ccccc1)C(Cl)=C(Cl)Cl`, with 99% (active); and `C/C(=N/NC(=O)c1ccccc1S(N)(=O)=O)C(CN1CCCCC1)C(C1=C(O)C2C=CC=CC2OC1=O)c1ccccc1` (centres undefined), with 19% (inactive); and `N#Cc1c([N+](=O)[O-])cc(C(F)(F)F)cc1[N+](=O)[O-]`, with 100% (active). On to `CCCCCCCCCCCCO`, for which the growth inhibition was 28% (inactive). Then `S=C(N/N=C/c1ccccn1)N1CC2CCC(CC2)C1`, with 99% (active).

Regarding `ClC1(c2ccccc2)c2ccccc2-c2ccccc21`, the growth inhibition was 98% (active). Then `Cc1ccc(SCC#CC#CCS(=O)c2ccc(C)cc2)cc1` (centres undefined), with 99% (active); and `CCCCCCCOc1ccc(C=O)cc1OC`, with 45% (inactive).
